These results are taken from PubChem BioAssay (NCATS).

Values joined by “and” are separate entries in the source; they are usually repeats but may differ in a detail not shown here. Equal values may be shown once. Records with an inconclusive call do not appear. Active and inactive are the calls of the source. Unless noted, calls come from the whole dose curve; as a rule, active = well fitted curve in the direction sought with a large enough effect; inconclusive = small, poorly fitted or top-dose-only effect, or another doubt; inactive = no such curve, though single readings can be large; an effect the other way counts as inactive or inconclusive.

A short description of test [1]: P-glycoprotein substrates identified in KB-3-1 adenocarcinoma cell line, qHTS therapeutic library screen (AID 1346986). Note: nearly all actives have a fitted effect of over 60% in size.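 Note: potency is the fitted concentration of half-maximal effect; potency is for cytotoxicity meaning loss of cell viability.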 A digest of the protocol: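 In 1536-well format, 500 cells/well received pinned compound titrations and were incubated 72 h, 5% CO2. Viability was read by CellTiter-Glo; cytotoxic if AC50 < 10 uM and efficacy >50%.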
(qHTS replaces the single test concentration by a dilution series.)

Test [2] is described as follows: P-glycoprotein substrates identified in KB-8-5-11 adenocarcinoma cell line, qHTS therapeutic library screen (AID 1346987). Note: nearly all actives have a fitted effect of over 65% in size. Note: potency is the fitted concentration of half-maximal effect. The essentials:
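Luminescence from CellTiter-Glo, read 5 min after addition, quantified survival of KB-8-5-11 (P-gp-overexpressing) cells exposed to compounds for 72 h. AC50 was derived from concentration-response curves.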

A short description of test [3]: qHTS of pediatric cancer cell lines to identify multiple opportunities for drug repurposing: Primary screen for DAOY cells (AID 1347090). Note: series mostly up to about 46 µM; nearly all actives have a fitted effect of over 55% in size. A digest of the protocol:
(§1)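 Viability measured as metabolically active cells via CellTiter-Glo luminescence following 48 hours of compound exposure, 11-point dilutions in confirmatory testing. 500-1,000 cells/well plated 5 hours before dosing; controls were DMSO and 2.3 µM bortezomib.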

Test [4] is described as follows: qHTS of pediatric cancer cell lines to identify multiple opportunities for drug repurposing: Primary screen for A673 cells (AID 1347092). Note: nearly all actives have a fitted effect of over 45% in size. Note: potency is the fitted concentration of half-maximal effect. The essentials: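 A673 cells (500-1,000 cells/well in growth media) were pre-incubated 5 h at 37 degrees C, then exposed to compounds for 48 h. Viability was read as CellTiter-Glo luminescence; concentration-response curves came directly from the primary screen.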

Test [5] can be described thus: qHTS of pediatric cancer cell lines to identify multiple opportunities for drug repurposing: Primary screen for BT-37 cells (AID 1347094). Note: potency is the fitted concentration of half-maximal effect. A digest of the protocol:
(§2)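 Phenotypic viability qHTS, 48 h compound exposure, CellTiter-Glo luminescence read-out; multi-concentration dosing so that potency and efficacy derive directly from the primary screen's curves.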

Test [6] in a line: qHTS of pediatric cancer cell lines to identify multiple opportunities for drug repurposing: Primary screen for U-2 OS cells (AID 1347096). Note: nearly all actives have a fitted effect of over 50% in size. The essentials:
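Viability after 48 h compound treatment at 37C, 500-1,000 cells/well, read as ATP luminescence with CellTiter-Glo. Primary screens used 11-point (MIPE, 0.78 nM-46 µM) or 8-point (NPC, 0.59 nM-46 µM) final concentrations; follow-up screens used 11-point dilutions.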

The nature of test [7]: qHTS of pediatric cancer cell lines to identify multiple opportunities for drug repurposing: Primary screen for Saos-2 cells (AID 1347097). Note: nearly all actives have a fitted effect of over 40% in size. A digest of the protocol: as §2
Test [8] can be described thus: qHTS of pediatric cancer cell lines to identify multiple opportunities for drug repurposing: Primary screen for TC32 cells (AID 1347089). Note: nearly all actives have a fitted effect of over 60% in size. The essentials:
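Luminescent CellTiter-Glo read-out of metabolically active TC32 cells after 48 h compound exposure. Primary: MIPE 11-point, 0.78 nM–46 µM; NPC 8-point, 0.59 nM–46 µM. Confirmatory: 11-point dilutions.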

A short description of test [9]: qHTS of pediatric cancer cell lines to identify multiple opportunities for drug repurposing: Primary screen for SJ-GBM2 cells (AID 1347091). The essentials:
as §1

Test [10] is described as follows: qHTS of pediatric cancer cell lines to identify multiple opportunities for drug repurposing: Primary screen for SK-N-MC cells (AID 1347093). Note: potency is the fitted concentration of half-maximal effect. The essentials: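 Metabolically active cells were quantified by ATP-dependent luminescence (CellTiter-Glo, 15 min at room temperature) following 48 h treatment. Cells had been plated at 500-1,000 per well and settled for 5 h beforehand.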

The nature of test [11]: qHTS of pediatric cancer cell lines to identify multiple opportunities for drug repurposing: Primary screen for NB-EBc1 cells (AID 1347095). The essentials: as §2
Test [12] has as its target Atrial natriuretic peptide receptor 2 (Homo sapiens) (UniProt P20594). The experiment in a line: Natriuretic polypeptide receptor (hNpr2) antagonism - Pilot subtype selectivity assay (AID 1347050; calls by dose curve). The essentials:
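Luminescence from a genetically encoded cGMP luciferase biosensor in hNpr2-expressing HEK293 cells is read before and 20 min after adding 1 nM hNppC. Test compounds, in interplate 1:5 titrations, are added 30-50 min ahead of the agonist.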

A short description of test [13]: NS1 protein of Zika virus - qHTS assay to identify small molecule inhibitors in human HEK 293 cells (AID 1347053). Note: series mostly up to about 46 µM; nearly all actives have a fitted effect of over 55% in size. A digest of the protocol:
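Read-out is a two-antibody TR-FRET for ZIKV NS1, normalized between uninfected cells and infected cells. Compound added 1 h before MR766 infection at MOI 0.5; human HEK 293 cells incubated 24 h, 37 C.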

Test [14] addresses Parathyroid hormone/parathyroid hormone-related peptide receptor (Homo sapiens) (UniProt Q03431). The test can be described thus: qHTS for PTHR1 Agonists: Optimization Screen against the NCGC LOPAC library (AID 1347079).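 Note: GloSensor cAMP luminescence in HEK-293 GP2 cells expressing human PTHR1 with IBMX.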 The essentials:
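HEK-293 GP2 cells, PTHR1 + GloSensor cAMP; 3000 cells/well, o/n. Luciferin + IBMX 0.5mM each (stock), 1 hr 37C. Cpd titration, 1 hr 37C. Lum after 15 min RT. Ctrl M-PTH(1-15) top 10uM.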

Test [15] is described as follows: qHTS of pediatric cancer cell lines to identify multiple opportunities for drug repurposing: Primary screen for SK-N-SH cells (AID 1347098). Note: nearly all actives have a fitted effect of over 65% in size. Note: potency is the fitted concentration of half-maximal effect. A digest of the protocol: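 Cells (500-1,000/well) rested 5 h, then received compounds for 48 h; metabolically active cells were measured by CellTiter-Glo luminescence. Final concentrations spanned up to 46 µM (MIPE, 11-point) or 0.59 nM-46 µM (NPC, 8-point) in primary screens, 11-point in follow-ups.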

Test [16] is described as follows: qHTS of pediatric cancer cell lines to identify multiple opportunities for drug repurposing: Primary screen for NB1643 cells (AID 1347099). Note: nearly all actives have a fitted effect of over 50% in size. Note: potency is the fitted concentration of half-maximal effect. A digest of the protocol:
as §2

Test [17] in a line: Natriuretic polypeptide receptor (hNpr1) antagonism - Pilot counterscreen GloSensor control cell line (AID 1347045; calls by dose curve; note: series mostly up to about 38 µM). A digest of the protocol: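 Cells were first seeded and incubated overnight at 37C, then loaded with 2% GloSensor substrate for 2 h. Compounds were added for 30 min at room temperature, followed by a baseline read, 50 uM SNP and a final read after 20 min.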
(Counterscreens check selectivity or assay interference.)

Test [18] addresses T1, Tyrosine-protein phosphatase non-receptor type substrate 1 (Homo sapiens) + Leukocyte surface antigen CD47 (Homo sapiens) (UniProt P78324+Q08722). The test can be described thus: CD47-SIRPalpha protein protein interaction - LANCE assay qHTS validation (AID 1347057; active = well fitted curve in the direction sought with a large enough effect in the signal ratio, with a control signal flat, not every such curve was filed as active; the % refers to the signal ratio; note: series mostly up to about 38 µM). The essentials:
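Inhibition of soluble CD47/SIRPalpha ectodomain association by titrated compounds, measured as 665/615 nm time-resolved FRET ratio after sequential 30 min room-temperature incubations.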
On the technique in general: TR-FRET usually uses a lanthanide donor and a delayed reading to cut background.

For test [19], the target named is T1, Tyrosine-protein phosphatase non-receptor type substrate 1 (Homo sapiens) + Leukocyte surface antigen CD47 (Homo sapiens). The test can be described thus: CD47-SIRPalpha protein protein interaction - HTRF assay qHTS validation (AID 1347058; active = well fitted curve in the direction sought with a large enough effect in the signal ratio, not every such curve was filed as active; the % refers to the signal ratio; note: series mostly up to about 38 µM). The essentials:
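Soluble extracellular domains (6His-CD47, Avi-tag-biotinylated SIRPalpha) in PBS pH 7.4 with 0.05% IGEPAL CA-630. Compounds were preincubated 30 min at RT with CD47 and anti-His-Eu, then SIRPalpha and SAV-XL665 were added. TR-FRET 665/615 ratio.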

For test [20] the target is unchanged. The experiment in a line: CD47-SIRPalpha protein protein interaction - Alpha assay qHTS validation (AID 1347059).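 Note: bead proximity luminescence from CD47 binding SIRPalpha after compound preincubation with SIRPalpha.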 A digest of the protocol: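 SIRPalpha-biotin 25 nM + cpd, 30 min RT, dark; add CD47-His 12.5 nM, 30 min; add Ni-NTA/SAV beads 10 ug/mL, 30 min; AlphaScreen. Buffer PBS pH 7.4 + 0.05% IGEPAL CA-630. Non-biotinylated SIRPalpha as control inhibitor.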

Parathyroid hormone/parathyroid hormone-related peptide receptor (Homo sapiens), sequence (Q03431 whole entry, looked up): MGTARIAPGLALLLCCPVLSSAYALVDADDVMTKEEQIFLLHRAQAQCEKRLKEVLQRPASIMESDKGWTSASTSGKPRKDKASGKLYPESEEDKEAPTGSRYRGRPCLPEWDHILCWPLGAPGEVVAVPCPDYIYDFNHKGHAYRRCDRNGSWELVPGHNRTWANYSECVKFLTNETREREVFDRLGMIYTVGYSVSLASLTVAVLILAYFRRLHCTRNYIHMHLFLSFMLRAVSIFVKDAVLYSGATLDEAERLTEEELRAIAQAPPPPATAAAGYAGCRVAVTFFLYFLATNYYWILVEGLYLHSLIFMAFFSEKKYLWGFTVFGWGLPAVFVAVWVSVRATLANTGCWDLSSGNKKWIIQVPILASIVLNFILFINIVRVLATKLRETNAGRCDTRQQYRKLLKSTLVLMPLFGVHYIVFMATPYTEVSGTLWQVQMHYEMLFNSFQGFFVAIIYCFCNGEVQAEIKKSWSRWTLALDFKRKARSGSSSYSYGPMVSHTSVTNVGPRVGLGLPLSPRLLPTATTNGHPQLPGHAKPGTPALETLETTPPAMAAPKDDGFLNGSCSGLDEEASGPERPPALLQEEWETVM
T1 sequence (P78324 whole entry, looked up, the tested form may be a part): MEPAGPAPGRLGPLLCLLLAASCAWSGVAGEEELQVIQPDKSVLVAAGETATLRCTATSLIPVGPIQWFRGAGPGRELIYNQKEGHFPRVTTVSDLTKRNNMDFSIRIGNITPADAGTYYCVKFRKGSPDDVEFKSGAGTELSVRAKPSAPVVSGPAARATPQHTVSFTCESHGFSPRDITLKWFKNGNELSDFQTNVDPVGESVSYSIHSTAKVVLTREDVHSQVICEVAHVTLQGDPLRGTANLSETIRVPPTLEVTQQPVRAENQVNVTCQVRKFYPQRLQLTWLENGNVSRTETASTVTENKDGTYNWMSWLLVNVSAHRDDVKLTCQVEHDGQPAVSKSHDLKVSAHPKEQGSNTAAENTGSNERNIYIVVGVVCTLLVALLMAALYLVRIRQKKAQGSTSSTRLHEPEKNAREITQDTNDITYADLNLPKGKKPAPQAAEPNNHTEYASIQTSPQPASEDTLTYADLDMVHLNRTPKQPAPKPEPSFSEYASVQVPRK
T1 sequence (Q08722 whole entry, looked up, the tested form may be a part): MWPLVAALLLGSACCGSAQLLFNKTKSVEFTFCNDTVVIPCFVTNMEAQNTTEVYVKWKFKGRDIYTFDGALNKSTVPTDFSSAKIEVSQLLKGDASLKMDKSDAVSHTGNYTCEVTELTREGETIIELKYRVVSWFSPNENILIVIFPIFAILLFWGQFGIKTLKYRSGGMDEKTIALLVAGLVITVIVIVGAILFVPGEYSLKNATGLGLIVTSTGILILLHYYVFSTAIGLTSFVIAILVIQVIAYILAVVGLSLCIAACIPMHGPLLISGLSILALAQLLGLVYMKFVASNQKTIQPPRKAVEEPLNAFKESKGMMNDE
Atrial natriuretic peptide receptor 2 (Homo sapiens), sequence (P20594 whole entry, looked up): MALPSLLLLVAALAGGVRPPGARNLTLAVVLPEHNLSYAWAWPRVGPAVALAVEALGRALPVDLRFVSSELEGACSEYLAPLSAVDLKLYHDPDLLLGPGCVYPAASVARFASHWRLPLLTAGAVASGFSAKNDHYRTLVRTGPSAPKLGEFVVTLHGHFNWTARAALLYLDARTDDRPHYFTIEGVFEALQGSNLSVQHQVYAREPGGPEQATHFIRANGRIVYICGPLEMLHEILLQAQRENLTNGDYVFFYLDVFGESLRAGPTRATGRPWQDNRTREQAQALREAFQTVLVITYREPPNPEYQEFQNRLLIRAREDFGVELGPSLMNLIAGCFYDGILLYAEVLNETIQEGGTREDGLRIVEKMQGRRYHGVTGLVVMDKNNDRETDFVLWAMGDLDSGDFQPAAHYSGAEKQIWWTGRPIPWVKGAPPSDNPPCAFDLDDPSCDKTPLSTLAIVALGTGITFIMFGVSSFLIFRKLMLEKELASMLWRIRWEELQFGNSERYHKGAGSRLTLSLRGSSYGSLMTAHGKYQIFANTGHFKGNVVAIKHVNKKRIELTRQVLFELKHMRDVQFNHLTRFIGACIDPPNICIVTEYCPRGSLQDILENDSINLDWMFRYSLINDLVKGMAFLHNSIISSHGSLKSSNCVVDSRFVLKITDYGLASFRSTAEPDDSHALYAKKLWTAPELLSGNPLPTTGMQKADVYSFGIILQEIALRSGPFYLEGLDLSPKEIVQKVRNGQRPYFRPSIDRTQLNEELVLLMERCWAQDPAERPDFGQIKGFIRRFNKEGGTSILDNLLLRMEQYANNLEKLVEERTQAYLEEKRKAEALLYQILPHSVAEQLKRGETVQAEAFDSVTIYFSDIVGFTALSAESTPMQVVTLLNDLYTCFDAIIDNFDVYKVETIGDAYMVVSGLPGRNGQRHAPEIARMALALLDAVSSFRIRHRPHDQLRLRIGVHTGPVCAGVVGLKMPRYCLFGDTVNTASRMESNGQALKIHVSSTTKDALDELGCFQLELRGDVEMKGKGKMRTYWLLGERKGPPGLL

In the case of `COc1cc(N2CCC(N3CCN(C)CC3)CC2)ccc1Nc1ncnc(Nc2ccccc2S(=O)(=O)C(C)C)n1`, the Potency in [1] was 10.3 µM (active); in test [2], 5.9 µM (active) and 9.2 µM (active); in test [4], 9.35 µM (active); in test [5], 15.3 µM (active). Moreover, the Potency result in test [3], in test [6] and in test [7] was “inactive” throughout.

`O=c1cc(-c2cccc3c2Sc2ccccc2S3)oc(N2CCOCC2)c1`: the Potency result in test [1], in test [2], in test [8], in [9], in test [5] and in test [11] was “inactive” each time. The Potency entry in test [6] is “inactive”. Also, the Potency in [10] is 18.7 µM (active).

Turning to `CCCCC1C(=O)N(c2ccccc2)N(c2ccccc2)C1=O`, the Potency entry in test [2], in [13], in [8], in test [3], in test [9] and in test [5] was “inactive” each time. Moreover, the Potency entry in test [11], in test [15] and in [16] was “inactive” each time. Moreover, the compound was called inactive in test [12] and in test [14].

On to `CC(=O)c1ccc(S(=O)(=O)NC(=O)NC2CCCCC2)cc1`, for which the Potency entry in test [2], in test [17], in test [13], in test [8], in [9] and in test [4] was “inactive” in each case. The Potency result in test [10], in [5], in test [11], in [6], in test [7] and in [15] was “inactive” each time. For the same compound, the Potency entry in test [16] is “inactive”. In addition, the result in test [12], in test [18], in [19], in test [20] and in test [14] was inactive.

Consider `CCCNC(=O)NS(=O)(=O)c1ccc(Cl)cc1`, for which the Potency entry in test [2], in test [17], in test [8], in test [3], in test [9] and in test [5] was “inactive” in each case. For the same compound, the Potency entry in test [11], in [6], in test [7] and in [15] was “inactive” in each case. In addition, the call in test [12], in test [18], in [19], in [20] and in test [14] was inactive.

As for `CCN(CC)CCOC(=O)c1ccc(N)cc1`, the Potency result in [2], in test [17], in [13], in test [8], in test [9] and in [4] was “inactive” each time. Also, the Potency result in test [10], in test [5], in test [11], in test [6], in test [7] and in test [15] was “inactive” each time. For the same compound, the Potency entry in test [16] was “inactive”. For the same compound, the outcome in [12], in test [18], in test [19], in test [20] and in [14] was inactive.

As for `NCCS`, the Potency result in [2], in [17], in [13], in test [8], in [3] and in test [10] was “inactive” in each case. Besides, the Potency result in test [5], in test [11], in [6], in test [7], in test [15] and in [16] was “inactive” throughout. Besides, the result in [12], in test [18], in [19], in test [20] and in test [14] was inactive.

In the case of `CC(=O)O[C@]1(C(C)=O)CC[C@@H]2[C@@H]3C[C@H](C)C4=CC(=O)CC[C@]4(C)[C@H]3CC[C@@]21C`, the Potency result in [1], in test [2], in test [8], in test [5], in test [11] and in [6] was “inactive” in each case. The Potency in test [4] was 18.7 µM (active); in test [10], 18.7 µM (active); in test [15], 24.1 µM (active); in test [16], 20.9 µM (active).
